This test concerns hN + hpA co-culture (H1 iNGN2 human neurons + human primary astrocytes). The experiment in a line: presynaptic density (SYNAPSIN1 puncta per MAP2 neurite area), Z-score vs DMSO controls; higher = more presynaptic puncta (synapse-promoting). As to conditions: 3 µM; 72 h.
For the molecule `CN(C)CCOc1ccc(/C(=C(/CCCl)c2ccccc2)c2ccccc2)cc1`, the “presynaptic density (Z-score)” value was -0.866.

Regarding `CCCC(C)NC(=O)c1ccc(Cl)c(Cl)c1` (stereo not drawn), the “presynaptic density (Z-score)” value was -0.211. With `CC(C)(C)Cn1c(N)nc2ccc(-c3[nH]c(C(C)(C)C)nc3-c3ccc(F)cc3)nc21`, the “presynaptic density (Z-score)” value was found to be 0.191. In the case of `COC1CC2CCC(C)C(O)(O2)C(=O)C(=O)N2CCCCC2C(=O)OC(C(C)CC2CCC(OP(C)(C)=O)C(OC)C2)CC(=O)C(C)C=C(C)C(O)C(OC)C(=O)C(C)CC(C)C=CC=CC=C1C` (stereo not drawn) [Ridaforolimus (Deforolimus], the “presynaptic density (Z-score)” value was 0.509. As for `NS(=O)(=O)C#Cc1ccccc1` [2-Phenylethynesulfonamide], the figure is 0.148; as for `CC(NC(=O)Cc1cc(F)cc(F)c1)C(=O)NC1C(=O)N(C)c2ccccc2-c2ccccc21` (stereo not drawn), -0.744; as for `CCOC(=O)c1ccc(N2NC(=O)C(=Cc3ccc([N+](=O)[O-])o3)C2=O)cc1`, 0.0787. As for `CN(c1ncccc1CNc1nc(Nc2ccc3c(c2)CC(=O)N3)ncc1C(F)(F)F)S(C)(=O)=O`, the figure is -0.85; as for `O=C(Nc1ccc(S(=O)(=O)Nc2ccccc2Cl)c(Cl)c1)c1ccccn1`, -0.71; as for `O[C@@H](COc1cccc2ncccc12)CN1CCN(C2c3ccccc3[C@@H]3[C@H](c4ccccc42)C3(F)F)CC1` (stereo partly drawn), -1.51. With `COc1cc(Nc2c(C#N)cnc3cc(OCCCN4CCN(C)CC4)c(OC)cc23)c(Cl)cc1Cl` [Bosutinib (SKI 606)], the “presynaptic density (Z-score)” value was -1.36. As for `Cc1ccccc1C(=O)Nc1ccc(C(=O)N2CCCC(O)c3cc(Cl)ccc32)c(C)c1` (stereo not drawn) [Tolvaptan], the figure is 0.77. Then `CS(=O)(=O)c1ccc(-c2cnc(N)c(C(=O)Nc3ccccc3)n2)cc1`, with -0.463.

These data come from the supplement of paper PMC10121225.
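Further: immunostained co-cultures imaged by high-content microscopy, Z-score per plate against mean and SD of 0.1% DMSO wells, compounds added on differentiation day 18, analysed day 21.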
